Bioassay records as filed in PubChem.
PME-1 primary – blocks human protein phosphatase methylesterase 1. inhibition, % at 5.9 µM. recombinant PME-1, FP-Rh probe fluorescence polarization. Q9Y570. AID 2130. 320,000 compounds, 0.53% hits;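 active = inhibition above the campaign mean of all compounds plus 3 SD, cut at about 26% in these data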;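 also: competitive labeling of PME-1 active site by serine hydrolase directed probe; inhibitors block probe labeling so polarization falls and inhibition rises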
Target sequence (Q9Y570 whole entry, looked up): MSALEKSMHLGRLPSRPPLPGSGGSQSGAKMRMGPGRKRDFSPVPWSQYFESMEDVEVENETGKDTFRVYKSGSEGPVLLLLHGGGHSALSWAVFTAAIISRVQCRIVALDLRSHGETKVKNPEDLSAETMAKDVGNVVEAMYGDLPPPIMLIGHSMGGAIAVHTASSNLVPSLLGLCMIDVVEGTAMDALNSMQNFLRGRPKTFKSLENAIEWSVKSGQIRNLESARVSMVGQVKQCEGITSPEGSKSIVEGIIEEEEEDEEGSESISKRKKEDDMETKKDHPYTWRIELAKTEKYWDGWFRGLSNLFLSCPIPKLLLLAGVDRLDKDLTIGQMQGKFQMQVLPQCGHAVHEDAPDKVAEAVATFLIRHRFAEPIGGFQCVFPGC
pPAFAH inh – pPAFAH (human) enzyme inhibition; AID 463082; inhibition, % at 3.39 µM; 330,000 compounds, 1.5% hits; recombinant pPAFAH, FP-rhodamine probe fluorescence polarization;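 active = inhibition above the mean inhibition across the screen plus 3 SD, cut at about 25% in these data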;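 also: inhibitors block binding of the rhodamine activity-based probe so polarization drops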
PAFAH1B2 inh – PAFAH1B2 (human) inhibition. P68402. recombinant PAFAH1B2, FP-rhodamine activity probe, fluorescence polarization. inhibition, % at 3.39 µM. 340,000 compounds, 1.2% hits. AID 492953;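 active = inhibition above the mean of all tested compounds plus 3 SD, cut at about 24% in these data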
Fam108B inh – blocks mouse Fam108B hydrolase in RBBP9 counter-screen | recombinant Fam108B, FP-Rh probe fluorescence polarization | inhibition, % at 9.51 µM | 300,000 compounds, 0.33% hits;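 active = inhibition above the screen mean inhibition plus 3 SD, computed separately per campaign, cut at about 18% in these data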;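 also: inhibitors lower polarization as less probe binds the enzyme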
PAFAH2 inh – PAFAH2 (human) inhibition. recombinant PAFAH2, FP-rhodamine activity probe, fluorescence polarization. 340,000 compounds, 0.99% hits. inhibition, % at 3.39 µM. AID 492956;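 active = inhibition above the mean over all tested compounds plus 3 SD, cut at about 30% in these data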;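 also: inhibitors block probe labeling of enzyme so polarization drops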
PAFAH1B3 inh – PAFAH1B3 (human) inhibition. recombinant PAFAH1B3, FP-rhodamine probe, fluorescence polarization. 340,000 compounds, 0.28% hits. AID 492972. inhibition, % at 3.39 µM;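 active = inhibition above the screen-wide average of all tested compounds plus 3 SD, cut at about 25% in these data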
PAFAH2 FP conf – PAFAH2 (human) inhibition, confirmed; shares compounds with PAFAH2 inh; recombinant PAFAH2, FP-rhodamine activity probe, fluorescence polarization; inhibition, % at 3.39 µM; 2,300 compounds, 65% hits; AID 493030;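 active = mean inhibition over three repeats above a set limit taken from the earlier primary screen, cut at about 30% in these data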;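 also: inhibitor blocks binding of rhodamine activity probe so polarization falls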
Large screens that a line does not name were inactive (follow-up assays come after a bar, where shown). Most compounds without a hit are left out; they make up all but 2.9% or so of the library.

COCCCNC(=O)c1cc(C)nn1-c1ccccc1	none
CC(C)(C)c1ccc(C(=O)NCC(=O)OCC(=O)NC(=O)NC2CCCC2)cc1	none (no result: Fam108B inh)
C#CCOCCOCCOCCNc1nc(N2CCN(C(=O)[C@H]([C@@H](C)CC)n3cc([C@@H](N)Cc4ccc(O)cc4)nn3)CC2)nc(N2CCN(C(=O)[C@H](CCCCN)n3cc([C@@H](N)CC(C)C)nn3)CC2)n1	none (no result: PAFAH1B2 inh, PAFAH2 inh, PAFAH1B3 inh)
Cc1ccsc1C(=O)OCC(=O)NC1CCCCC1C (stereo unspecified)	PAFAH2 inh 86 (no result: Fam108B inh) | PAFAH2 FP conf 82
O=C(COC(=O)c1ccc2ncsc2c1)NCc1cccc(Cl)c1	none (no result: Fam108B inh)
O=C(O/N=C/C1=C(Cl)c2ccccc2CC1)c1ccc(F)cc1	PAFAH2 inh 35 | PAFAH2 FP conf 40
COc1ccc(/C=N/NC(=O)c2ccc(F)cc2)cc1CN1CCc2cc(OC)c(OC)cc2C1C (stereo unspecified)	none
O=C(COC(=O)c1ccc2ncsc2c1)Nc1ccccc1Br	PAFAH2 inh 62.7 (no result: Fam108B inh) | PAFAH2 FP conf 43.0
CCN(CC)CC(=O)NCC1(c2ccccc2)CCOCC1	none
CC(=O)c1cccc(NC(=O)COC(=O)C2=COCCO2)c1	PAFAH2 inh 44 | PAFAH2 FP conf 38
CCCc1ccc(OCC(=O)Nc2cc(S(=O)(=O)CC)ccc2O)cc1	PAFAH2 inh 33 | PAFAH2 FP conf inactive
COc1ccc(C2(C)C(C#N)C(=O)NC(=O)C2C#N)cc1 (stereo unspecified)	none (no result: PME-1 primary, pPAFAH inh, Fam108B inh)
COc1ccc(C)cc1NC(=O)COC(=O)c1c(C)noc1C	PAFAH2 inh 46 | PAFAH2 FP conf inactive
O=C(OCc1nnc(-c2ccccc2)o1)c1ccc(-n2cnnn2)cc1	none
CC(NC(=O)COC(=O)c1ccc2c(c1)OCCO2)c1ccccc1 (stereo unspecified)	PAFAH2 inh 63 (no result: PME-1 primary, Fam108B inh) | PAFAH2 FP conf 61
CNC(=O)COC(=O)/C=C/c1ccco1	none
Cc1cccc(NC(=O)COC(=O)c2cccc(S(=O)(=O)N3CCCCCC3)c2)c1	PAFAH2 inh 74.2 (no result: Fam108B inh) | PAFAH2 FP conf 63.0
Nc1nnc(CC(=O)N/N=C/c2ccc(-c3ccccc3)o2)s1	none
COCc1ccc(O)c2ncccc12	none
Nc1nnc(CC(=O)N/N=C/c2ccc(-c3ccccc3Cl)o2)s1	PAFAH2 inh 30 | PAFAH2 FP conf inactive
O=C(COC(=O)/C=C/c1cccc(F)c1)NC1CCCCCC1	PAFAH2 inh 81.8 (no result: PME-1 primary, Fam108B inh) | PAFAH2 FP conf 80.0
COc1ccc(CCN2C(=NC(=O)CC(C)C)SC3CS(=O)(=O)CC32)cc1OC (stereo unspecified)	none
CSCC(CO)NS(=O)(=O)c1ccc(C)cc1 (stereo unspecified)	none
Cc1ccc(O)c(N)c1	none (no result: Fam108B inh)
O=C(NCc1cccc(Cl)c1)N1CCN(S(=O)(=O)c2ccccc2F)CC1	none
O=C(NC1CCCCC1)C(c1cccnc1)N(C(=O)c1csnn1)c1ccccc1F (stereo unspecified)	none
CNc1ccc(C(=O)OCC(=O)NC(=O)NC2CCCC2)cc1[N+](=O)[O-]	PAFAH2 inh 41 (no result: PME-1 primary, Fam108B inh) | PAFAH2 FP conf inactive
O=C(COC(=O)C1=COCCO1)Nc1ccccc1	PAFAH2 inh 79 | PAFAH2 FP conf 68
COc1ccccc1/C=C/C(=O)OCC(=O)Nc1c(F)cccc1F	PAFAH2 inh 53 | PAFAH2 FP conf 63
COc1ccc(C(=O)OCC(=O)N2CCCCCC2)cc1S(=O)(=O)N1CCOCC1	none (no result: Fam108B inh)
NC(=O)Nc1ccc(C(=O)OCC(=O)Nc2cccc(S(=O)(=O)NC3=NCCCCC3)c2)cc1	PAFAH2 inh 61 | PAFAH2 FP conf 65
Cc1ccc(S(=O)(=O)N2CCOCC2)cc1NC(=O)COC(=O)/C=C/c1ccco1	PAFAH2 inh 46 (no result: PME-1 primary, Fam108B inh) | PAFAH2 FP conf 45
COc1ccc(C(=O)OCC(=O)NC(=O)NC2CCCC2)cc1OC	PAFAH2 inh 30 (no result: Fam108B inh) | PAFAH2 FP conf inactive
Cc1ccc(S(=O)(=O)N2CCCCC2)cc1NC(=O)COC(=O)C1=COCCO1	PAFAH2 inh 50 | PAFAH2 FP conf 40
CC(C)NC(=O)N(C)C[C@H]1Oc2c(NC(=O)Nc3ccccc3)cccc2C(=O)N([C@H](C)CO)C[C@@H]1C	none (no result: PME-1 primary, Fam108B inh)
O=C(NN=C1CCCCCCC1)c1ccc2ccccc2n1	none
O=C(NCc1ccco1)C1CCN(S(=O)(=O)c2cccc([N+](=O)[O-])c2)CC1	none
